Reference: PubChem BioAssay
Several values for one entry are separate records, joined by “and”; a condition that tells them apart may be missing. Identical values can stand only once. For some assays here: Results with a measured potency or affinity are listed apart. Some compounds were tested as several samples or in several runs, with calls that do not always agree. Activity calls are given as the source filed them. Unless noted, no rule for the calls is given here.

Key:
[1] = antimalarial activity against Dd2 strain (AID 2302;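 active = growth inhibition above 50% at the single 2 µM test dose, taken to imply half-maximal potency below 2 µM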;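 also: 0% = DMSO untreated growth and 100% = chloroquine plus artemisinin killed control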); details: P. falciparum Dd2 in RBCs, LDH growth readout, 72 h; at 2 µM; stronger effect = higher value
[2] = human hepatoma cell viability loss – ATP luminescence, cytotoxicity control for P. falciparum antimalarial project, primary screen (AID 2303;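 active = inhibition above 50%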;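 also: 0% = DMSO wells and 100% = digitonin-killed cells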); details: HepG2 viability, 24-48 h, at 10 µM, stronger effect = higher value
[3] = molecular target: L-lactate dehydrogenase (Plasmodium falciparum (isolate CDC / Honduras)) (UniProt Q27743); experiment: PfLDH activity inhibition – cell lysate, 3D7 strain, counter-screen for P. falciparum growth inhibition project (AID 2304);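 also: 0% = vehicle and 100% = reference inhibitor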; details: P. falciparum 3D7 crude extract, LDH APAD/NBT absorbance; at 2 µM; stronger effect = higher value
[4] = inhibition of 3D7 malaria parasite growth – strain 3D7 (AID 2306);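 also: 0% = DMSO wells and 100% = chloroquine plus artemisinin control wells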; details: P. falciparum 3D7 erythrocytic growth, LDH absorbance, 72 h; at 2 µM; stronger effect = higher value
[5] = molecular target: Calcium-dependent protein kinase 1 (Plasmodium falciparum (isolate 3D7)) (UniProt P62344); experiment: PfCDPK1 kinase inhibitors, biochemical, TCAMS library (AID 1159585; cut-off not given, nearly all actives have IC50 up to about 0.98 µM;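 also: inhibitors leave more ATP so luminescence rises with inhibition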); details: recombinant PfCDPK1, Kinase-Glo ATP depletion luminescence
[6] = molecular target: Plasmodium falciparum protein kinase 6 (PK6, PF3D7_1337100) (UniProt Q8IDW1); experiment: PfPK6 kinase inhibitors, biochemical, TCAMS library (AID 1159586); details: recombinant PfPK6, Kinase-Glo ATP depletion luminescence
[7] = molecular target: Protein kinase 7 (PK7), Plasmodium falciparum 3D7 (PF3D7_0213400) (UniProt Q7YTF7); experiment: inhibition of Plasmodium PK7 catalytic activity – biochemical, TCAMS antimalarial set, Kinase-Glo luminescence (AID 1159587); details: recombinant PfPK7, Kinase-Glo ATP depletion luminescence
[8] = molecular target: Calcium-dependent protein kinase 4 (Plasmodium falciparum (isolate 3D7)) (UniProt Q8IBS5); experiment: PfCDPK4 kinase inhibitors, biochemical, TCAMS library (AID 1159588; cut-off not given, nearly all actives have IC50 up to about 0.91 µM); details: recombinant PfCDPK4, Kinase-Glo ATP depletion luminescence
Calcium-dependent protein kinase 4 (Plasmodium falciparum (isolate 3D7)), sequence (Q8IBS5 whole entry, looked up): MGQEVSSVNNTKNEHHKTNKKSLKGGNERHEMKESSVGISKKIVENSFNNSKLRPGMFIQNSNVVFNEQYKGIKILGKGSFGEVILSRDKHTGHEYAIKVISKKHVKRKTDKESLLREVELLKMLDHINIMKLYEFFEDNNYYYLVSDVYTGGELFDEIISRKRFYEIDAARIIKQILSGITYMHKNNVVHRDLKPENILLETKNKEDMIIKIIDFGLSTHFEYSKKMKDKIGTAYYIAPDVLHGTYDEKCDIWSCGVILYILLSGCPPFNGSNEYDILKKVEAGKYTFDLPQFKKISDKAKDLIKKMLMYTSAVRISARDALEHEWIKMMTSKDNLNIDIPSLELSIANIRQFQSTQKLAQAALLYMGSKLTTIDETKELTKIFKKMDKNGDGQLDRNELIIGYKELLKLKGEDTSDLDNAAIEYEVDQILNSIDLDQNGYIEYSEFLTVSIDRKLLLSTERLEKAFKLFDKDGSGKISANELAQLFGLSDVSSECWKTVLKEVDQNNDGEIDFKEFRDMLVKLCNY

Plasmodium falciparum protein kinase 6 (PK6, PF3D7_1337100), sequence (Q8IDW1 1-305): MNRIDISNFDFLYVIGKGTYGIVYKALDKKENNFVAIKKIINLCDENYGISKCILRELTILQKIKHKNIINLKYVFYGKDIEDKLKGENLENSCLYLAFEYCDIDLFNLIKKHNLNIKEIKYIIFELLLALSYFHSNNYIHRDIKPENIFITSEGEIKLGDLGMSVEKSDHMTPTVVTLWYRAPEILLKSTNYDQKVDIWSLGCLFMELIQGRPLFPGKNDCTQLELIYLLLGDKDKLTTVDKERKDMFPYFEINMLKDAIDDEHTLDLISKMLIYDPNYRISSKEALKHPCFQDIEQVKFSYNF
L-lactate dehydrogenase (Plasmodium falciparum (isolate CDC / Honduras)), sequence (Q27743 whole entry, looked up): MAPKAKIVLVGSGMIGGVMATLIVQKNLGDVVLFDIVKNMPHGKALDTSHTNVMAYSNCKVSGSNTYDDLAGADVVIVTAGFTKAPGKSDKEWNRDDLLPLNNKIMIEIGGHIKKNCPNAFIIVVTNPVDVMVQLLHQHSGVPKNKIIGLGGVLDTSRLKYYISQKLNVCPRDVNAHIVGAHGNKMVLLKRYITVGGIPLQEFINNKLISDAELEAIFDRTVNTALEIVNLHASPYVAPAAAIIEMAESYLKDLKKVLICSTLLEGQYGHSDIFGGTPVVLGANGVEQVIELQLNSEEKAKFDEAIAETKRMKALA
Protein kinase 7 (PK7), Plasmodium falciparum 3D7 (PF3D7_0213400), sequence (Q7YTF7 1-343): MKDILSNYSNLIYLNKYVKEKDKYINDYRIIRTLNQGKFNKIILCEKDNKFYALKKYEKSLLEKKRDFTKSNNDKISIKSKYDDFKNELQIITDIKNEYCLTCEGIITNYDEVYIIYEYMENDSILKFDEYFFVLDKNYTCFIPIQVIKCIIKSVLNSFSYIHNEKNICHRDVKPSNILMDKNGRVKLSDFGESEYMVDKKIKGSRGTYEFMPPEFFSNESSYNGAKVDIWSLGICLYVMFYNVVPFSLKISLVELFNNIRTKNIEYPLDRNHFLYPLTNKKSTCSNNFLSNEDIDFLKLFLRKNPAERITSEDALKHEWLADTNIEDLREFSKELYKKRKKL
Calcium-dependent protein kinase 1 (Plasmodium falciparum (isolate 3D7)), sequence (P62344 whole entry, looked up): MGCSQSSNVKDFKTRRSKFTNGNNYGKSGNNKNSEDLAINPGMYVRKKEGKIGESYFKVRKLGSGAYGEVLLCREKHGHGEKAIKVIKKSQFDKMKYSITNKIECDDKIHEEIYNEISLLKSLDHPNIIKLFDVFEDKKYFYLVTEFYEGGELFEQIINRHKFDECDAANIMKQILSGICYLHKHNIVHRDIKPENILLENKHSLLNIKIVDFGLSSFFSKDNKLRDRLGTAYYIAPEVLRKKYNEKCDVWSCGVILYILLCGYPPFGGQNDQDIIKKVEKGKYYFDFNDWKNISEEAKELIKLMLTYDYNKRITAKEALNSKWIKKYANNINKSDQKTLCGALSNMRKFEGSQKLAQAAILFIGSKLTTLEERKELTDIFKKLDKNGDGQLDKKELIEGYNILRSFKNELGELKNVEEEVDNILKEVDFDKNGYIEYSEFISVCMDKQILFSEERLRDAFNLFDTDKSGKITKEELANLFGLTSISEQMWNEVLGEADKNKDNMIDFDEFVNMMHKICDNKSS

COc1ccc2ncc(F)c(CCN3CC[C@H](NCc4cc5c(s4)CCCN5)[C@H](O)C3)c2n1
active: growth inhibition [4] 96%
inactive: growth inhibition [1] 16% | inhibition [2] 2% | inhibition [3] 0% | outcome [5] | outcome [6] | outcome [7] | outcome [8]

CC(C)(C)C1CCc2nc(N)nc(N)c2C1 (stereo not given)
inactive: growth inhibition [1] 38% | inhibition [3] 6% | outcome [5] | outcome [6] | outcome [7] | outcome [8]
active: inhibition [2] 69% | growth inhibition [4] 94%

Cc1ccc(CN2CCN(Cc3cccc(NC(=O)c4cccs4)c3)CC2)cc1C
inactive: inhibition [2] 41% | inhibition [3] 2% | outcome [5] | outcome [6] | outcome [7] | outcome [8]
active: growth inhibition [1] 68% | growth inhibition [4] 96%

FC(F)(F)c1cccc(C=NNc2nc3ccccc3[nH]2)c1
inactive: inhibition [2] 1% | inhibition [3] 0% | outcome [5] | outcome [6] | outcome [7] | outcome [8]
active: growth inhibition [1] 99% | growth inhibition [4] 101%

CN1CCN(Cc2ccc(-c3cc4nccc(Nc5ccc(Oc6ccccc6)cc5)c4cc3Cl)o2)CC1
active: growth inhibition [1] 99% | growth inhibition [4] 100%
inactive: inhibition [2] 3% | inhibition [3] -5% | outcome [5] | outcome [6] | outcome [7] | outcome [8]

CCCCN(Cc1cc(Cl)c(OC)c(OC)c1)c1ccc(C(O)(C(F)(F)F)C(F)(F)F)cc1
inactive: inhibition [2] 3% | inhibition [3] 6% | outcome [5] | outcome [6] | outcome [7] | outcome [8]
active: growth inhibition [1] 73% | growth inhibition [4] 98%

c1ccc(Oc2cccc(Nc3ccnc4ccccc34)c2)cc1
active: growth inhibition [4] 95%
inactive: growth inhibition [1] 14% | inhibition [2] 48% | inhibition [3] 6% | outcome [5] | outcome [6] | outcome [7] | outcome [8]

Cc1cc(N(C)C)nc(Nc2ccc(NC(=O)c3ccccc3F)cc2)n1
inactive: growth inhibition [1] 26% | inhibition [2] 0% | inhibition [3] 4% | outcome [5] | outcome [6] | outcome [7] | outcome [8]
active: growth inhibition [4] 89%

O=C(NC1CC1)c1cnc(N2CCCC(c3ccccc3)C2)c(Cl)c1 (stereo not given)
inactive: inhibition [2] 6% | inhibition [3] -3% | outcome [5] | outcome [6] | outcome [7] | outcome [8]
active: growth inhibition [1] 94% | growth inhibition [4] 95%

COc1ccc(-c2cccc(NC(=O)c3cccc(Cl)c3)c2)cc1CN1CCNCC1
active: growth inhibition [1] 52% | growth inhibition [4] 101%
inactive: inhibition [2] 29% | inhibition [3] 9% | outcome [5] | outcome [6] | outcome [7] | outcome [8]

COc1cc(C(F)(F)F)c2cc(CNCCCNc3nc4ccccc4[nH]3)[nH]c2c1
active: inhibition [2] 60% | growth inhibition [4] 101%
inactive: growth inhibition [1] 0% | inhibition [3] -6% | outcome [5] | outcome [6] | outcome [7] | outcome [8]

COc1ccccc1NC(=O)c1cc(C(=O)c2cc(Cl)ccc2O)cn(-c2ccccc2OC)c1=O
inactive: growth inhibition [1] 31% | inhibition [2] 9% | inhibition [3] 7% | outcome [5] | outcome [6] | outcome [7] | outcome [8]
active: growth inhibition [4] 92%

Cc1cc(N[C@@H](Cc2ccccc2)C(=O)NC2CCCC2)nc(NCCc2cccs2)n1
inactive: growth inhibition [1] 14% | inhibition [2] -6% | inhibition [3] -2% | outcome [5] | outcome [6] | outcome [7] | outcome [8]
active: growth inhibition [4] 99%

Cc1noc(C)c1-c1cccc(CNCc2cccc(-c3csc(-c4nc5ccccc5[nH]4)c3)c2)c1
inactive: inhibition [2] 32% | inhibition [3] -7% | outcome [5] | outcome [6] | outcome [7] | outcome [8]
active: growth inhibition [1] 74% | growth inhibition [4] 100%

CCCC(C)NC(=O)C(N)Cc1cccc(I)c1 (stereo not given)
inactive: inhibition [2] 11% | inhibition [3] 0% | outcome [5] | outcome [6] | outcome [7] | outcome [8]
active: growth inhibition [1] 65% | growth inhibition [4] 95%

O=C(/C=C/c1ccc(Cl)c(Cl)c1)NCCCCCN1CCC(NC(=O)Nc2ccccc2Cl)CC1
inactive: growth inhibition [1] 23% | inhibition [3] 3% | outcome [5] | outcome [6] | outcome [7] | outcome [8]
active: inhibition [2] 56% | growth inhibition [4] 102%

Cc1cc(=O)c(-c2ccc(Oc3cccc(C(F)(F)F)c3)cc2)c(C)[nH]1
active: growth inhibition [1] 95% and 97% | growth inhibition [4] 96% and 97%
inactive: inhibition [2] 8% and 14% | inhibition [3] -2% and -1% | outcome [5] | outcome [6] | outcome [7] | outcome [8]

CNCCNCc1ccc(-c2cccc(-c3nc4ccc(C(F)(F)F)cc4[nH]3)c2)cc1
inactive: inhibition [2] 27% | inhibition [3] 1% | outcome [5] | outcome [6] | outcome [7] | outcome [8]
active: growth inhibition [1] 77% | growth inhibition [4] 98%

O=c1cc(NCCCNCc2cc(F)cc(C(F)(F)F)c2)[nH]c2ccccc12
inactive: growth inhibition [1] 15% | inhibition [2] -6% | inhibition [3] 1% | outcome [5] | outcome [6] | outcome [7] | outcome [8]
active: growth inhibition [4] 92%

O=C(NCCc1ccc(Cl)c(Cl)c1)c1ccc(CNC(=O)c2ccc(O)c(-c3ccc(Cl)c(Cl)c3)c2)cc1
inactive: growth inhibition [1] 3% | inhibition [2] 0% | inhibition [3] -6% | outcome [5] | outcome [6] | outcome [7] | outcome [8]
active: growth inhibition [4] 97%

O=C(/C=C/c1ccc(Cl)c(Cl)c1)NCCCCCN1CC[C@H](NC(=O)c2ccc3c(c2)OCO3)C1
active: growth inhibition [4] 94%
inactive: growth inhibition [1] 3% | inhibition [2] 32% | inhibition [3] 0% | outcome [5] | outcome [6] | outcome [7] | outcome [8]

O=C(c1ccc(Cl)cc1)N1CCOC(CCN2CCC(c3ccccc3)CC2)(c2ccc(Cl)c(Cl)c2)C1 (stereo not given)
inactive: inhibition [2] 19% | inhibition [3] 3% | outcome [5] | outcome [6] | outcome [7] | outcome [8]
active: growth inhibition [1] 68% | growth inhibition [4] 98%

c1ccc(CN2CCC(NCc3ccc(-c4ccc(CNC5CCCC5)cc4)cc3)CC2)cc1
inactive: inhibition [2] 24% | inhibition [3] -4% | outcome [5] | outcome [6] | outcome [7] | outcome [8]
active: growth inhibition [1] 98% | growth inhibition [4] 101%

CCN(CC)c1cc(C)c2cc(NC(=O)c3cc(=O)c4ccccc4o3)ccc2n1
active: growth inhibition [1] 67% | growth inhibition [4] 97%
inactive: inhibition [2] 14% | inhibition [3] 1% | outcome [5] | outcome [6] | outcome [7] | outcome [8]

CN1CCC(C(=O)Nc2ccc(-c3cccc(-c4nc5ccc(C(F)(F)F)cc5[nH]4)c3)cc2)CC1
inactive: inhibition [2] 28% | inhibition [3] 0% | outcome [5] | outcome [6] | outcome [7] | outcome [8]
active: growth inhibition [1] 97% | growth inhibition [4] 100%

C=C[C@H]1CN(CCCCCCC)CC[C@H]1CCN(C)c1ccnc2ccc(OC)cc12
inactive: inhibition [2] 22% | inhibition [3] -1% | outcome [5] | outcome [6] | outcome [7] | outcome [8]
active: growth inhibition [1] 93% | growth inhibition [4] 97%

CC(C)(C)OC(=O)N(Cc1cc(-n2nnnc2C(F)(F)F)ccc1O)[C@H]1CCCN(C(=O)OC(C)(C)C)[C@H]1c1ccccc1
active: growth inhibition [1] 66% | growth inhibition [4] 98%
inactive: inhibition [2] 14% | inhibition [3] -5% | outcome [5] | outcome [6] | outcome [7] | outcome [8]

O=C(/C=C/c1ccc(Cl)c(Cl)c1)NC1CCC(CN2CCC(c3c[nH]c4ccncc34)CC2)CC1 (stereo not given)
active: growth inhibition [1] 96% | growth inhibition [4] 100%
inactive: inhibition [2] 16% | inhibition [3] -1% | outcome [5] | outcome [6] | outcome [7] | outcome [8]

COc1ccc(CNCc2ccc(F)cc2)cc1-c1ccc(OC)c(S(=O)(=O)NCCN2CCCC2)c1
active: growth inhibition [1] 88% | growth inhibition [4] 101%
inactive: inhibition [2] 24% | inhibition [3] 5% | outcome [5] | outcome [6] | outcome [7] | outcome [8]

O=C(C=Cc1ccc(C(=O)Nc2ccc(C3=NCCN3)cc2)cc1)Nc1ccc(C2=NCCN2)cc1
inactive: inhibition [2] -7% | inhibition [3] 3% | outcome [5] | outcome [6] | outcome [7] | outcome [8]
active: growth inhibition [1] 101% | growth inhibition [4] 97%

CCNc1cc(C(=O)N[C@@H](Cc2ccccc2)[C@H](O)CNCCc2ccccc2)cc(N2CCCC2=O)c1
active: growth inhibition [4] 92%
inactive: growth inhibition [1] 46% | inhibition [2] -4% | inhibition [3] 2% | outcome [5] | outcome [6] | outcome [7] | outcome [8]

O=C(Nc1ccc(Cn2ncc(N3CCCNCC3)c(Cl)c2=O)cc1)Nc1ccc(-c2ccccc2)cc1
inactive: inhibition [2] 12% and 10% | inhibition [3] -2% and 8% | outcome [5] | outcome [6] | outcome [7] | outcome [8]
41% (inactive) and 51% (active): growth inhibition [1]
active: growth inhibition [4] 93%

Cc1cc(NCCC(=O)NCCc2ccccc2)nc(NCCc2ccc(F)cc2)n1
active: growth inhibition [4] 92%
inactive: growth inhibition [1] 7% | inhibition [2] 0% | inhibition [3] -1% | outcome [5] | outcome [6] | outcome [7] | outcome [8]

CCc1cc2c(N)nc(N)nc2nc1-c1ccccc1
active: growth inhibition [4] 91%
inactive: growth inhibition [1] -1% | inhibition [2] 18% | inhibition [3] 6% | outcome [5] | outcome [6] | outcome [7] | outcome [8]

O=C(CCCCCNC(=O)c1ccc(O)c(-c2ccc(Cl)c(Cl)c2)c1)NCCN1CCCCC1
active: growth inhibition [4] 93%
inactive: growth inhibition [1] 1% | inhibition [2] -4% | inhibition [3] 0% | outcome [5] | outcome [6] | outcome [7] | outcome [8]

O=C(Cc1cnc[nH]1)Nc1ccc(-c2cccc(-c3nc4ccc(F)cc4[nH]3)c2)cc1
active: growth inhibition [1] 70% | growth inhibition [4] 100%
inactive: inhibition [2] 28% | inhibition [3] 4% | outcome [5] | outcome [6] | outcome [7] | outcome [8]

CNCCNCc1cccc(-c2ccc(-c3nc4ccc(C(F)(F)F)cc4[nH]3)cc2)c1
active: growth inhibition [1] 92% | growth inhibition [4] 100%
inactive: inhibition [2] 21% | inhibition [3] -5% | outcome [5] | outcome [6] | outcome [7] | outcome [8]

O=C(NCCCCN1CC[C@@H]2c3cccc(O)c3CC[C@H]21)c1ccc(-c2ccccc2)cc1
active: growth inhibition [1] 50% | growth inhibition [4] 81%
inactive: inhibition [2] 23% | inhibition [3] 2% | outcome [5] | outcome [6] | outcome [7] | outcome [8]

N#Cc1cccc(NC(=O)Nc2ccc(CC(=O)N3CCc4cc(Cl)c(N5CCN(C/C=C/c6ccccc6)CC5)cc43)cc2)c1
active: growth inhibition [1] 61% | growth inhibition [4] 91%
inactive: inhibition [2] -4% | inhibition [3] -4% | outcome [5] | outcome [6] | outcome [7] | outcome [8]

c1ccc(Oc2ccc(Nc3ccnc4cc(-c5ccc(CN6CCOCC6)o5)ccc34)cc2)nc1
inactive: inhibition [2] 5% | inhibition [3] 0% | outcome [5] | outcome [6] | outcome [7] | outcome [8]
active: growth inhibition [1] 73% | growth inhibition [4] 92%
